Measured values: PubChem BioAssay (Tox21)
Inconclusive results are not listed. Calls of active or inactive are those of the source. Unless noted, the call rests on the fitted dose curve.

Columns and labels:
[1] = Nuclear factor erythroid 2-related factor 2/antioxidant responsive element (Nrf2/ARE) small molecule agonists: qHTS cell viability counter screen in human keratinocytes (AID 1919968; active means well fitted curve in the direction sought with a large enough effect in the repeat runs; an effect the other way counts as inactive or inconclusive; further: nearly all actives have a fitted effect of over 55% in size)
Summary of the method: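 KeratinoSens cells (HaCaT keratinocytes stably carrying an ARE-luciferase reporter) were seeded at 1,500 cells/well and rested 5 h at 37 C/5% CO2. They were then exposed to compounds in DMSO for 23 h. Viability was read by CellTiter-Fluor fluorescence after 1 h.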

[2] = target: Gonadotropin-releasing hormone receptor (Homo sapiens) (UniProt P30968); assay: Human gonadotropin-releasing hormone receptor (GnRHR) small molecule agonists, calcium flux assay in GnRHR-HEK293 cells (AID 1920063); further: nearly all actives have a fitted effect of over 35% in size
Summary of the method: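 HEK293 cells stably expressing human GnRHR were plated 18 h at 37 °C, loaded with calcium dye 1 h at 37 °C, then given compound in agonist mode; fluorescence (Ex/Em 480/540) read kinetically for 3 min at 1 s intervals.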

[3] = target: KiSS-1 receptor (Homo sapiens) (UniProt Q969F8); assay: Human kisspeptin (KISS1R) small molecule agonists, calcium flux assay in KISS1R-HEK293 cells (AID 1920064; active means well fitted curve in the direction sought with a large enough effect in the repeat runs; an effect the other way counts as inactive or inconclusive)
Summary of the method: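 HEK293 cells stably expressing human KISS1R were plated 18 h at 37 °C, loaded with calcium dye for 1 h at 37 °C, then given compound by pin tool. Fluorescence (Ex/Em 480/540) was read kinetically for 3 min.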

[4] = G protein-coupled receptor (GPCR) small molecule agonists, calcium flux assay: HEK293 wild type cell line counter screen (AID 1920065)
Summary of the method: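 Cells were plated and cultured 18 h at 37 C/5% CO2, then loaded with calcium dye for 1 h at 37 C. Compounds in DMSO were pin-transferred in agonist mode, and fluorescence (Ex/Em 480/540) was read kinetically for 3 min at 1 s intervals.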

[5] = p53 small molecule agonists, cell-based qHTS assay with human liver microsomes: qHTS cell viability counter screen (AID 1963579); further: nearly all actives have a fitted effect of over 45% in size
Summary of the method: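 Metabolic activation used human liver microsomes and NADPH, both 0.5 mg/mL final, over 16 hours at 37 C on p53RE-bla cells (4,000/well). Cytotoxicity measured by CellTiter-Glo luminescence, 30 min at room temperature.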

[6] = p53 small molecule agonists, cell-based qHTS assay with rat liver microsomes: qHTS cell viability counter screen (AID 1963580); further: nearly all actives have a fitted effect of over 45% in size
Summary of the method: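 HCT-116 p53RE-bla, 4,000 cells/well, 5 h pre-incubation; cpd + rat liver microsomes 0.5 mg/mL + NADPH 0.5 mg/mL (final); 16 h, 37 C; CellTiter-Glo, 30 min RT; luminescence.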

[7] = target: Muscarinic acetylcholine receptor M1 (Homo sapiens) (UniProt P11229); assay: Cholinergic receptor muscarinic 1 (CHRM1) small molecule antagonists, cell-based qHTS assay (AID 1963588); further: nearly all actives have a fitted effect of over 40% in size
Summary of the method: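 CHRM1-CHO calcium-flux assay, antagonist mode. Cells were seeded 18 h, dye-loaded 1 h at 37 C and given compound for 5 min at RT, then acetylcholine was added at 50nM. FDSS fluorescence was read 3 min; 15 concentrations, three runs.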

[8] = target: Muscarinic acetylcholine receptor M1 (Homo sapiens) (UniProt P11229); assay: Cholinergic receptor muscarinic 1 (CHRM1) small molecule agonists, cell-based qHTS assay (AID 1963589); further: nearly all actives have a fitted effect of over 35% in size
Summary of the method: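 CHO cells stably expressing human CHRM1, seeded 18 h at 37 C/5% CO2, dye-loaded 1 h at 37 C, then given compound in agonist mode; intracellular calcium fluorescence read kinetically at 1 s intervals. Fifteen concentrations, three independent runs.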

[9] = cAMP Responsive Elements (CRE) small molecule agonists, cell-based qHTS assay (AID 1963590)
Summary of the method: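 CRE-bla HEK 293T cells in DMEM with 10% dialyzed FBS, NEAA, pyruvate and 25 mM HEPES were plated 18 h at 37 C/5% CO2, then exposed to compounds in DMSO for 3 h before LiveBLAzer B/G FRET substrate addition.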

[10] = cAMP Responsive Elements (CRE) small molecule antagonists, cell-based qHTS assay (AID 1963591; active means well fitted inhibition curve with a large enough effect in the signal ratio in the repeat runs, not every such curve was filed as active; the % refers to the signal ratio)
Summary of the method: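 CRE-bla HEK293T cells were plated 18 h at 37 °C/5% CO2, pinned with compound in DMSO, then stimulated with NKH477 at 0.25 uM final for 3 h. LiveBLAzer B/G FRET substrate was added and plates incubated 2 h at room temperature.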

[11] = target: D(2) dopamine receptor (Homo sapiens) (UniProt P14416); assay: Dopamine D2 receptor (DRD2) small molecule agonists, cell-based qHTS assay (AID 1963594); further: nearly all actives have a fitted effect of over 35% in size
Summary of the method: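 cAMP accumulation in DRD2-HEK293 cells measured by HTRF after 1 h detection; compounds added 10 min before NKH477 (200nM […]) forskolin-analogue stimulation, 30 min at room temperature, with Ro20-1724 present at 0.1 mM final.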

[12] = target: D(2) dopamine receptor (Homo sapiens) (UniProt P14416); assay: Dopamine D2 receptor (DRD2) small molecule antagonists, cell-based qHTS assay (AID 1963595; active means well fitted inhibition curve with a large enough effect in the signal ratio in the repeat runs, with a control signal flat; the % refers to the signal ratio)
Summary of the method: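 Stable D2 receptor HEK293 line, 24 h after seeding. Compound preincubated 10 min, then quinpirole (12 nM) with forskolin analogue NKH477 (200 nM), 30 min, room temperature. Detection by time-resolved FRET of cAMP.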

[13] = p53 small molecule agonists, cell-based qHTS assay: qHTS cell viability counter screen (AID 1963581); further: nearly all actives have a fitted effect of over 45% in size
Summary of the method: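 p53RE-bla HCT-116 cells were exposed to compounds for 16 h at 37 C; after the beta-lactamase FRET read in the same wells, CellTiter-Glo was added and luminescence (intracellular ATP) read after 30 min at room temperature.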

[14] = target: 5-hydroxytryptamine receptor 2A (Homo sapiens) (UniProt P28223); assay: 5-hydroxytryptamine receptor 2A (HTR2A) small molecule antagonists, cell-based qHTS assay (AID 1963586); further: nearly all actives have a fitted effect of over 45% in size
Summary of the method: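 Antagonist-mode intracellular calcium assay: DOI (4 nM) added after 5 min compound pre-incubation at room temperature to dye-loaded HTR2A-CHO cells. Fluorescence followed for 3 min, sampled every second.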

[15] = target: 5-hydroxytryptamine receptor 2A (Homo sapiens) (UniProt P28223); assay: 5-hydroxytryptamine receptor 2A (HTR2A) small molecule agonists, cell-based qHTS assay (AID 1963587); further: nearly all actives have a fitted effect of over 30% in size
Summary of the method: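 Kinetic calcium-flux fluorescence (2 min, 1 sec intervals) after compound addition in agonist mode. HTR2A-CHO cells were cultured 18 h, then dye-loaded 1 h at 37 C.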

[16] = target: Beta-2 adrenergic receptor (Homo sapiens) (UniProt P07550); assay: Adrenergic beta2 receptor (ADRB2) small molecule antagonists, cell-based qHTS assay (AID 1963592); further: series mostly up to about 92 µM; nearly all actives have a fitted effect of over 50% in size
Summary of the method: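 Cells (CHO, stable ADRB2 overexpression) incubated 18-20hr at 37C; compounds added from DMSO; agonist mix (1nM isoproterenol, 100uM IBMX, 25uM Ro-20-1724) added; 0.5hr RT; d2-cAMP and anti-cAMP-cryptate added; 1hr RT; 665/615 nm read.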

Measured: Potency

Sequence of D(2) dopamine receptor (Homo sapiens) (P14416 whole entry, looked up): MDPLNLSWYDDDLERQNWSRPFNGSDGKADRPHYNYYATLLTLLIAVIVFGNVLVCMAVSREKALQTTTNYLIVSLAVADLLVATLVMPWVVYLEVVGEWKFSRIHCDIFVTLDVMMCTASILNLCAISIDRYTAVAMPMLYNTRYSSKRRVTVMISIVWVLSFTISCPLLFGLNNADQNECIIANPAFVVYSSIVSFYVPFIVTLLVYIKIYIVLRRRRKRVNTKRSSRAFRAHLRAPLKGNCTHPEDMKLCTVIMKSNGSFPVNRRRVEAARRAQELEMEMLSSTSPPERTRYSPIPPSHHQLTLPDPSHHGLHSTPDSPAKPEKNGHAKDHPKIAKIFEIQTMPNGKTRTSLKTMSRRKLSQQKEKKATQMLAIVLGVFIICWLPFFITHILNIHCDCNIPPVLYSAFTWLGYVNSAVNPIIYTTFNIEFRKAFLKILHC
Sequence of 5-hydroxytryptamine receptor 2A (Homo sapiens) (P28223 whole entry, looked up): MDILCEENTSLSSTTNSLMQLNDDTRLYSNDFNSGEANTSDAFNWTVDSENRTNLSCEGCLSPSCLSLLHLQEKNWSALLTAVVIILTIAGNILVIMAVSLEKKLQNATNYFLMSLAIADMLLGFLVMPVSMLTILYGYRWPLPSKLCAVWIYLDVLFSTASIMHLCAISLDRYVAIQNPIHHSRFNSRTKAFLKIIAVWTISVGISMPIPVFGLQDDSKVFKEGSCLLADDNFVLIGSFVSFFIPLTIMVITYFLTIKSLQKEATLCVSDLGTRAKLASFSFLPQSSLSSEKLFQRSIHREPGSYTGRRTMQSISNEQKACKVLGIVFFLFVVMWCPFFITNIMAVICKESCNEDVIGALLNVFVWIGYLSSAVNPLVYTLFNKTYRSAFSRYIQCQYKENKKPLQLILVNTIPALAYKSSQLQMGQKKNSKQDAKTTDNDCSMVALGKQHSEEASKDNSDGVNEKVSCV
Sequence of Muscarinic acetylcholine receptor M1 (Homo sapiens) (P11229 whole entry, looked up): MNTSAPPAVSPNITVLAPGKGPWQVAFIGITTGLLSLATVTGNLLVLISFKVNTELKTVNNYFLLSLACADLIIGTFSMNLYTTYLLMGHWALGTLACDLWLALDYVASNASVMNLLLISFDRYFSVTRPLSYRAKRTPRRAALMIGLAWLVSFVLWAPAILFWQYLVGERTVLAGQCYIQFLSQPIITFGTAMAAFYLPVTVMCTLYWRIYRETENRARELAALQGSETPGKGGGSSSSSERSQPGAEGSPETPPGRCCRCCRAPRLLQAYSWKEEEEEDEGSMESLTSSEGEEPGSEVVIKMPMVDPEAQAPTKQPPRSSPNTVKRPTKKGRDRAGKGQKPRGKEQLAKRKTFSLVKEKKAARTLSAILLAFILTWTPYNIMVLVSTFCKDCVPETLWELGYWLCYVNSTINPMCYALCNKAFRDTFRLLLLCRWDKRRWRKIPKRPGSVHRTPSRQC
Sequence of Beta-2 adrenergic receptor (Homo sapiens) (P07550 whole entry, looked up): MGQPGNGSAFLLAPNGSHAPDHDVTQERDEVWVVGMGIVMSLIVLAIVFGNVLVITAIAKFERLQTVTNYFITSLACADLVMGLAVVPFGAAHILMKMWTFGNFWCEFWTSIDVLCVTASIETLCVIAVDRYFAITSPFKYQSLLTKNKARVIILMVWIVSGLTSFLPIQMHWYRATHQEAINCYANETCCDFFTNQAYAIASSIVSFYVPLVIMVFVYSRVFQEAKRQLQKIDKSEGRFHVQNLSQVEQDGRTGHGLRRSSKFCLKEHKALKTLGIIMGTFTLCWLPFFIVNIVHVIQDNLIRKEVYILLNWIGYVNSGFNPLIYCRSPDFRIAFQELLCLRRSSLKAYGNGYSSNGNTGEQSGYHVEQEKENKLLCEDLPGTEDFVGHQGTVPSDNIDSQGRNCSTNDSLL
Sequence of KiSS-1 receptor (Homo sapiens) (Q969F8 whole entry, looked up): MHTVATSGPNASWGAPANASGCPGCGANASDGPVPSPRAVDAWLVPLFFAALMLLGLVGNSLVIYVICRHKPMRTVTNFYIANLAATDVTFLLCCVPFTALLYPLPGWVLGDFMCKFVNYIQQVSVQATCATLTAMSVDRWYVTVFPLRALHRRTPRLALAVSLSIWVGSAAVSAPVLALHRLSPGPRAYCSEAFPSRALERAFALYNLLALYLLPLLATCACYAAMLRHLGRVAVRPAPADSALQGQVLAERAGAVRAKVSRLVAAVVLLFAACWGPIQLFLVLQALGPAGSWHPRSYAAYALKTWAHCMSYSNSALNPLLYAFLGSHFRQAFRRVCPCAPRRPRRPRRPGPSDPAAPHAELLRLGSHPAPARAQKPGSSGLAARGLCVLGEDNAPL
Sequence of Gonadotropin-releasing hormone receptor (Homo sapiens) (P30968 whole entry, looked up): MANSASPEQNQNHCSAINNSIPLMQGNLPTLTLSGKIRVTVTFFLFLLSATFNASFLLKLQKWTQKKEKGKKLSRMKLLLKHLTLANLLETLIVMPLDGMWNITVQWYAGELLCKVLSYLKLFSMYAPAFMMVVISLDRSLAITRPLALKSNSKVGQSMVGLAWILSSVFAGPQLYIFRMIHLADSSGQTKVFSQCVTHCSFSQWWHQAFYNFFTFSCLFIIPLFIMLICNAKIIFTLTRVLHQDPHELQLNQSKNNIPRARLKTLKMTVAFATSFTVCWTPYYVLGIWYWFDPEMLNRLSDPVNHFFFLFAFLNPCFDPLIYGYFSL

[Cl-].[Cl-].[Cl-].[Yb+3]
inactive: [1] | [2] | [3] | [4] | [5] | [6] | [7] | [8] | [9] | [10] | [11] | [12]

CCOP(O)OCC
inactive: [1] | [2] | [3] | [4] | [5] | [6] | [13] | [14] | [15] | [7] | [8] | [9] | [10] | [16] | [11] | [12]

O=[N+]([O-])[O-].[Tl+]
inactive: [1] | [2] | [3] | [4] | [5] | [6] | [13] | [14] | [7] | [8] | [10] | [16] | [12]

CCCCn1cc[n+](C)c1.[Cl][Fe-]([Cl])([Cl])[Cl]
inactive: [1] | [2] | [3] | [4] | [5] | [13] | [14] | [15] | [7] | [8] | [9] | [10] | [16] | [11] | [12]

CC(=O)Nc1ccc2c(c1)Cc1ccccc1-2
inactive: [1] | [2] | [3] | [4] | [5] | [6] | [13] | [10] | [16] | [11] | [12]

O.O.O.O.O.O.O=S(=O)([O-])[O-].[Ni+2]
inactive: [1] | [2] | [3] | [4] | [5] | [13] | [14] | [15] | [7] | [8] | [9] | [10] | [16] | [11] | [12]

O=C1CN=C(c2ccccc2)c2cc(Cl)ccc2N1CC1CC1
inactive: [1] | [2] | [3] | [4] | [5] | [6] | [13] | [14] | [15] | [9] | [11] | [12]

Cc1cc(C)c(C2=C(OC(=O)CC(C)(C)C)C3(CCCC3)OC2=O)c(C)c1
inactive: [1] | [2] | [3] | [4] | [5] | [6] | [13] | [14] | [15] | [8] | [9] | [10] | [16] | [11] | [12]

CC(=O)[O-].CC(=O)[O-].[Co+2]
inactive: [1] | [2] | [3] | [4] | [5] | [6] | [13] | [14] | [15] | [7] | [8] | [9] | [10] | [16] | [11] | [12]
